PubChem BioAssay (NCI)
Compounds without any hit were thinned out: in the full panel of roughly 83,000, 20% have a hit.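 The test compound was applied at a single concentration to cells in 96-well plates for 48 hours, and percent growth was recorded.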 Values without a mark were called inactive. The source made the active and inactive calls. Rule for the calls: active = growth percent below 10; inactive = the rest.

How the values were obtained:
Assay in all cases: NCI-60 one-dose screen, 48 h (100 = growth as untreated, 0 = no growth, -100 = all killed)
Details in all cases: 10 µM unless noted
DU-145 prostate = system: DU-145 prostate
K-562 leukemia = system: K-562 leukemia
MALME-3M melanoma = system: MALME-3M melanoma
MDA-MB-231 breast = system: MDA-MB-231 breast
RXF 393 renal = system: RXF 393 renal
SF-268 CNS = system: SF-268 CNS
SF-295 CNS = system: SF-295 CNS
SF-539 CNS = system: SF-539 CNS
UACC-257 melanoma = system: UACC-257 melanoma
M14 melanoma = system: M14 melanoma
HCT-15 colon = system: HCT-15 colon
HT29 colon = system: HT29 colon
SNB-75 CNS = system: SNB-75 CNS
SNB-19 CNS = system: SNB-19 CNS
U251 CNS = system: U251 CNS
PC-3 prostate = system: PC-3 prostate
SK-MEL-5 melanoma = system: SK-MEL-5 melanoma
UACC-62 melanoma = system: UACC-62 melanoma
LOX IMVI melanoma = system: LOX IMVI melanoma
SK-MEL-28 melanoma = system: SK-MEL-28 melanoma

SMILES	growth (DU-145 prostate)	growth (K-562 leukemia)	growth (MALME-3M melanoma)	growth (MDA-MB-231 breast)	growth (RXF 393 renal)	growth (SF-268 CNS)	growth (SF-295 CNS)	growth (SF-539 CNS)	growth (UACC-257 melanoma)	growth (M14 melanoma)	growth (HCT-15 colon)	growth (HT29 colon)	growth (SNB-75 CNS)	growth (SNB-19 CNS)	growth (U251 CNS)	growth (PC-3 prostate)	growth (SK-MEL-5 melanoma)	growth (UACC-62 melanoma)	growth (LOX IMVI melanoma)	growth (SK-MEL-28 melanoma)
O=C(/C=C/c1ccc(Cl)cc1)c1ccc(-n2cc(CN3CCN(c4cc5c(cc4F)c(=O)c(C(=O)O)cn5C4CC4)CC3)nn2)cc1	90.8%	67.5%	84.8%	88.1%	75%	77.3%	90.7%	92.8%	91.7%	88.7%	95.8%	78.2%	91.6%	84.1%	68.6%	89%	81.6%	74.6%	56.9%	85.4%
CCN1C(=O)N(CC)C2C1NC(=S)N2/N=C/C=C/c1ccccc1 (stereo not given)	7.35% (active)	10.9%	53.7%	18.5%	18.8%	20.8%	3.58% (active)	-13.8% (active)	55.1%	5.45% (active)	12.4%	3.6% (active)	42.2%	19.5%	15.5%	20.6%	-30% (active)	23%	14.3%	61%
CCCCC/C=C/CCC(=O)N[C@H]1[C@H](Oc2c3cc4cc2Oc2ccc(cc2Cl)[C@@H](O[C@@H]2O[C@H](CO)[C@@H](O)[C@H](O)[C@H]2NC(C)=O)[C@@H]2NC(=O)[C@H](NC(=O)[C@@H]4NC(=O)[C@H]4NC(=O)[C@@H](Cc5ccc(c(Cl)c5)O3)NC(=O)[C@@H](N)c3ccc(O)c(c3)Oc3cc(O)cc4c3)c3ccc(O)c(c3)-c3c(O[C@H]4O[C@H](CO)[C@@H](O)[C@H](O)[C@@H]4O)cc(O)cc3[C@H](C(=O)O)NC2=O)O[C@H](CO)[C@H](O)[C@@H]1O	112%	98.6%	108%	100%	112%	98.5%	94.8%	110%	89.4%	109%	111%	103%	109%	87.3%	95.7%	89.9%	108%	96.4%	91.5%	119%
C=CCNc1nc(O)c(/C=C2\C=Nc3ncccc32)s1	12.7%	42.1%	40.2%	19.8%	-41.3% (active)	-3.26% (active)	13%	-66.2% (active)	9.55% (active)	24.5%	24.7%	26.4%	-67.3% (active)	11%	0.764% (active)	12.6%	2.01% (active)	9.75% (active)	0.553% (active)	-2.4% (active)
CN1CCN(CCCNC(=O)c2c3c(n4ccccc24)C(=O)c2ncccc2C3=O)CC1	17.8%	-1.31% (active)	-91.2% (active)	0.342% (active)	21.1%	9.37% (active)	28.4%	-4.38% (active)	-55.8% (active)	-53.9% (active)	4.07% (active)	0.534% (active)	-4.64% (active)	-4.84% (active)	-15.7% (active)	-1.89% (active)	-96% (active)	-23.7% (active)	-31.7% (active)	61.5%
C[C@@H]1N=C(c2ccc(Cl)cc2Cl)Nc2nc3ccccn3c2C1=O	64.8%	23.6%	43.7%	64.6%	80.2%	58.9%	14.5%	53%	52.4%	31.1%	35.1%	7.68% (active)	58.7%	60.8%	41.4%	39.1%	39.6%	40.5%	51.3%	60.7%
O=C(O)/C=C/c1cn(-c2ccccc2)nc1-c1ccc(F)cc1	115%	100%	105%	95%	113%	83.7%	87.7%	92.6%	80.7%	90%	101%	107%	87.9%	92.2%	96.2%	84.4%	93.9%	88.3%	95.2%	104%
